In the library only some 1.6% were active in any assay of this set; here they are far more common.
B2AR ag – beta2AR agonists driving receptor internalization, primary screen, cell-based, FAP fluorogen, flow cytometry; Beta-2 adrenergic receptor (Homo sapiens), P07550; Am2.2-beta2AR cells; response, % (concentration not given with the values); hit rate 0.43% among 340,000; AID 504454, 2011;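 active = response above a set limit, near 3 SD of response in nonfluorescent compounds, cut at about 42% in these data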
Target sequence (P07550 whole entry, looked up): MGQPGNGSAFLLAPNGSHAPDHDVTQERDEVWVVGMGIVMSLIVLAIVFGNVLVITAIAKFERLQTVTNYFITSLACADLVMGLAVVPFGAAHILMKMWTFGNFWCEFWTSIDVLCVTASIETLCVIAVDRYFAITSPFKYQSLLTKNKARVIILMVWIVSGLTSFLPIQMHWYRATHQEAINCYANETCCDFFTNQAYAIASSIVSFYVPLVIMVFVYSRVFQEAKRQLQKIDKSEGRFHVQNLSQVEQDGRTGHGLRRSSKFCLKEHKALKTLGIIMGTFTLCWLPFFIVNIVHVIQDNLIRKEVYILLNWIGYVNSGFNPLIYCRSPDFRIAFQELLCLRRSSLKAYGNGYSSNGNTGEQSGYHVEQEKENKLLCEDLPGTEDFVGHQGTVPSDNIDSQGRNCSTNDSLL
dFosB act-1 – activators of delta FosB homodimer, primary screen, biochemical, fluorescence polarization, TAMRA-CDK5 oligo, single point; Protein FosB (Mus musculus), P13346; purified delta FosB; percent of positive-control signal above neutral wells; activation, % at 25 µM; hit rate 0.99% among 340,000;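 active = mean activation above about 17%, with every replicate also reaching it, limit read from the data, passing the limit was not always enough; inconclusive = only one of the two conditions met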
Bfl-1 A1 inh – caspase 3/7 activation in MEF A1-2A-BIM cells, primary screen, A1 inhibitor project, cell-based, luminescence, HTS. Caspase-Glo 3/7 luminescence, 3 h; percent of clofoctol response, vehicle zero. caspase activation, % (concentration not given with the values). hit rate 0.066% among 330,000. AID 2462, 2010;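 active = over half of replicate activation scores above 10%, or exactly half above 10 with the replicate mean above 10; inconclusive = replicate mean below 10 yet half the replicates above 10; inactive = over half of replicates below 10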
Dyrk1A ADPGlo – rat Dyrk1A kinase inhibitors, primary screen, biochemical, single point, plate reader | hit rate 0.43% among 310,000 | Dual specificity tyrosine-phosphorylation-regulated kinase 1A (Rattus norvegicus), Q63470 | ADP-Glo luminescence, NFATc1 peptide | inhibition, % at 12.5 µM; in the data active = inhibition above about 50%;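 also: plate controls were vehicle with enzyme for no effect and no enzyme for full effect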
dFosB act-2 – activators of mouse delta FosB DNA binding, confirmation, biochemical, fluorescence polarization, TAMRA-CDK5 oligo, cherry-picked samples; shares compounds with dFosB act-1; purified delta FosB; normalised: neutral wells 0, positive control 100; activation, % at 24.9 µM; 2,400 tested, under 10 active; AID 588690, 2011;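 active = highest replicate activation at or above 34% and every replicate reaching that threshold; inconclusive = meets only one of the two criteria; inactive = meets neither criterion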;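 also: higher polarization means more probe DNA bound by delta FosB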
Starred values were filed as active, the others as inactive; ? = inconclusive; · = no result shown.

SMILES	B2AR ag	dFosB act-1	Bfl-1 A1 inh	Dyrk1A ADPGlo	dFosB act-2
O=C(NCCc1ccccc1)C1CCCN1C(=O)NCc1ccccc1 (stereo not drawn)	0	5	-1	-1	·
O=C(NCc1cccc(OC(F)(F)F)c1)c1cccc2c1C(=O)c1ccc(-c3ccc(F)cc3OCc3ccccc3)cc1S2(=O)=O	-7	-8	1	4	·
O=C(Nc1ccc(NC(=O)c2ccccc2O)cc1)Nc1ccc(F)cc1F	4	32*	0	·	7
COc1ccc(-c2cc(=O)oc3c(C)c(OCC(=O)Nc4cccnc4)ccc23)cc1	2	41*	0	-1	-6
O=C(COc1ccc([N+](=O)[O-])cc1)Nc1ccccc1C(=O)NC1CC1	-4	26*	0	17	2
Cc1cccc(NC(=O)NNC(=O)COc2ccc3ccccc3c2)c1	-4	?	0	1	·
CC(=O)c1sc(NC(=O)CCS(=O)(=O)c2ccc(Cl)cc2)nc1C	9	21*	0	-12	0
COc1ccccc1CNC(=S)NCc1ccc(F)cc1	-12	-3	0	6	·
Cc1ccc(NC(=O)NNC(=O)COc2ccc([N+](=O)[O-])cc2)cc1C	8	32*	0	·	-10
CCc1nnc(NC(=O)CSc2nc(N)c(NC(=O)c3ccc(OC)cc3)c(=O)[nH]2)s1	4	48*	1	-7	-4
Cc1ccc(CSc2nnc(NC(=O)Cn3cnc4ccccc4c3=O)s2)cc1	3	31*	1	1	-4
CCOC(=O)c1c(C)[nH]c(C)c1C(=O)CSc1nnc(-c2cc(OC)c(OC)c(OC)c2)o1	-3	33*	0	-3	5
Cc1cc(C)c2c(N)c3ccccc3nc2n1	9	31*	0	0	4
Cc1cc(C)cc(NC(=O)CSc2nc(N)c(NC(=O)c3ccc(Br)o3)c(=O)[nH]2)c1	0	77*	0	-5	?
O=C(N/N=C/c1ccccn1)c1cc(-c2ccc3ccccc3c2)n[nH]1	9	19*	-1	-3	3
CCOC(=O)c1c(C)[nH]c(C(=O)OCC(=O)Nc2cc(Cl)ccc2OC)c1C	-4	-1	1	0	·
S=C(c1cn(CCOc2cccc3ccccc23)c2ccccc12)N1CCCC1	4	27*	0	-2	1
CC(=O)Nc1ccc(/C(C)=N/NC(=O)c2ccc(COc3ccccc3Cl)o2)cc1	-1	31*	0	10	-2
CC(=O)c1ccc(NC(=S)N2CCCC2)cc1	0	-2	1	0	·
COc1ccccc1C(=O)N=Nc1c(O)[nH]c2ccc([N+](=O)[O-])cc12	5	-6	·	10	·
COC(=O)c1c(NC(=O)CSc2ncnc3[nH]ncc23)sc2c1CCC2	2	29*	-1	0	3
N/C(=N\O)c1ccccc1N1CCCCC1	-2	0	1	2	·
Cc1cccc(Nc2nc(N)c([N+](=O)[O-])c(NCCO)n2)c1	-3	0	0	·	·
C=CCNC(=O)/C(=C/c1cn(-c2ccccc2)nc1-c1cccc([N+](=O)[O-])c1)NC(=O)c1ccccc1	-5	19*	0	-1	5
CC(C)c1cccc(C2=CC(=O)C[C@H](c3ccc4c(c3)OCO4)C2)c1	-7	-3	0	4	·
SMILES	B2AR ag	dFosB act-1	Bfl-1 A1 inh	Dyrk1A ADPGlo	dFosB act-2
O=C1[C@@H]2Cc3c([nH]c4ccccc34)C(c3ccccc3)N2C(=O)CN1C1CCN(Cc2ccccc2)CC1 (stereo partly drawn)	41	3	0	6	·
COc1ccc(NC(=O)CCC(=O)Nc2nnc(C3CCCCC3)s2)c(OC)c1	1	7	-1	-3	·
O=C(Cc1ccc(-n2c(=O)c3sccc3n(CC(=O)Nc3ccccc3F)c2=O)cc1)NCc1ccco1	-6	52*	-1	0	5
COc1ccccc1C(=O)NCCC(=O)N1CC=C(c2ccccc2)CC1	-5	-10	0	1	·
CN(C)CCCN(C(=O)COc1ccc(Cl)cc1)c1nc2cc3c(cc2s1)OCCO3	24	?	-1	8	·
CCOc1ccc2[nH]c3nc(SCC(=O)OC(C)C)nnc3c2c1	7	5	0	4	·
O=C(Nc1ccc(Oc2ccc3c(c2)C(=O)N(c2ccc(O)cc2)C3=O)cc1)c1cccs1	-5	61*	1	-6	-4
Cc1noc(C)c1NC(=O)Nc1cccc2c1O[C@@H](CN(C)C(=O)Nc1ccc3c(c1)OCO3)[C@@H](C)CN([C@H](C)CO)C2=O	3	-1	1	-1	·
O=C(CC1SC(=Nc2ccc(OC(F)F)cc2)N(CCC2=CCCCC2)C1=O)Nc1ccccc1F (stereo not drawn)	3	-5	0	-1	·
O=C(Nc1ccc(F)c(Cl)c1)Nc1ccc(Cl)cn1	-1	39*	1	2	2
CCNC1CCC(Nc2ccnc3cc(Cl)ccc23)CC1 (stereo not drawn)	7	20*	·	4	6
Cc1cc(Br)ccc1SCC(=O)OC/C(O)=C(\C#N)c1nc2ccccc2[nH]1	14	52*	0	1	4
CC(C)CN(C(=O)c1ccc(N2CCCC2=O)cc1)c1c(N)n(Cc2ccccc2)c(=O)[nH]c1=O	6	8	2	5	·
O=[N+]([O-])c1cc(-c2cccnc2)n[nH]1	-3	1	·	-5	·
COc1ccc(S(=O)(=O)N2CCC(C(=O)N[C@@H](C)C(=O)NC3CCCC3)CC2)cc1	-4	20*	0	-3	5
O=C(Nc1ccc(Cl)cc1Cl)NC1CCCC1	4	-3	0	-1	·
Clc1ccc2c(N/N=C/c3cccnc3)ccnc2c1	-8	-27	0	2	·
COc1cc(/C=N\NC(=O)c2ccc(C)nc2)ccc1OC(=O)c1ccco1	0	-14	0	1	·
CCOc1ccccc1NC(=O)CNC(=O)c1nn(-c2ccc(OC)c(OC)c2)c(=O)c2ccccc12	10	0	0	-2	·
CCOc1cc2[nH]c(=O)n(Cc3ccc(C(=O)NCCCN4CCC(C)CC4)cc3)c(=O)c2cc1OCC	8	26*	0	·	4
Cc1ccc(Cl)cc1N(CC(=O)NCc1ccccc1)S(C)(=O)=O	2	-8	0	·	·
CC(/C=N/NC(=O)c1ccc(Cn2cc([N+](=O)[O-])cn2)o1)=C\c1ccccc1	4	28*	0	0	4
Cn1cc(CCC(=O)NC2CC(C)(C)Cc3c2cnn3-c2ccc(F)cc2)cn1 (stereo not drawn)	5	-7	·	11	·
Cc1ccc(C)c(NC(=O)CSc2nc(N)c(NC(=O)c3cccs3)c(=O)[nH]2)c1	0	33*	·	2	1
Cc1cc(SCC(=O)N/N=C/c2cccnc2)nc2c(C)cccc12	-29	67*	0	5	-9
COc1ccc(C(=O)Nc2ccccc2-c2nnn(CC(N)=O)n2)cc1	15	44*	·	7	3

Bioassay records: PubChem BioAssay, several laboratories
